The source of these data is PubChem BioAssay.

The source made the active and inactive calls. Unless noted, no rule for the calls is given here.

Assay [1] is described as follows: HepG2 liver cancer cell viability effects, profiling panel, resazurin fluorescence, 24 h, PK04 Diversity Set (AID 1172). Also: test concentration not given here. To be noted: higher = more signal. (The colour change of resazurin is a common sign of viable cells or microbes.)
A short description of assay [2]: basal S. cerevisiae growth modulation, no modifier, primary screen, OD600, strain BY4716, 24 h, basal condition (AID 1173). To be noted: OD600, 24 h, higher = more signal, called active from +8 up or from −8 down.
Assay [3] in a line: MM1S myeloma cell viability, profiling panel, resazurin fluorescence, basal, 24 h, PK04 Diversity Set (AID 1174). Also: test concentration not given here. To be noted: higher = more signal, called active from +8 up or from −8 down.
The target in assay [4] is Dihydroorotate dehydrogenase (quinone), mitochondrial (Plasmodium falciparum (isolate 3D7)) (UniProt Q08210). Put plainly: PfDHODH enzyme inhibitors, primary screen, biochemical, C-terminal His tag, absorbance 600 nm (AID 1175).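 Also: recombinant parasite enzyme with a five histidine tag at its C terminus; test concentration not given here.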 To be noted: DCIP absorbance 600 nm, higher = more signal, called active from +8 up or from −8 down.
Assay [5] in a line: P. aeruginosa biofilm formation inhibitors, primary screen, strain PAO1, LB-PBS medium, absorbance 600 nm (AID 1176). Also: test concentration not given here. The conditions noted are these: P. aeruginosa PAO1 growth/biofilm, A600, 12 h; higher = more signal.
Assay [6] is described as follows: S. cerevisiae RM11-1a growth modifiers, primary screen, strain RM11-1a, OD600, basal, 24 h (AID 1177).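 Also: cultures grown under basal conditions with no added stressor; test concentration not given here.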 To be noted: OD600, 24 h, higher = more signal, called active from +8 up or from −8 down.
A short description of assay [7]: E. coli acrAB mutant growth effects, primary screen, E. coli filamentation inducers, strain DRC39, OD650, 24 h (AID 1178).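 Also: growth measured as culture turbidity by optical density at 650 nm; test concentration not given here.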 The conditions noted are these: higher = more signal, called active from +8 up or from −8 down.
Assay [8] in a line: E. coli acrAB mutant growth effects, primary screen, E. coli filamentation inducers, strain DRC39, OD650, 48 h (AID 1179).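 Also: screen aims at cell division blockers that make cells filament.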 To be noted: E. coli DRC39 delta-acrAB growth, higher = more signal, called active from +8 up or from −8 down.
Assay [9] can be described thus: RPMI8226 myeloma cell viability, profiling panel, resazurin fluorescence, basal, 24 h, PK04 Diversity Set (AID 1180).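 Also: RPMI8826 multiple myeloma cell line at 5000 cells per well; test concentration not given here.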 The conditions noted are these: higher = more signal.
Assay [10] concerns the target E3 ubiquitin-protein ligase XIAP (Homo sapiens) (UniProt P98170). The assay can be described thus: XIAP binders, primary screen, biophysical, small-molecule microarray, fluorescence 635 nm (AID 1181).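 Also: score merges 667 nm emission and signal to noise over triplicate slides.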 To be noted: small-molecule microarray binding, higher = more signal.

Sequence of E3 ubiquitin-protein ligase XIAP (Homo sapiens) (P98170 whole entry, looked up): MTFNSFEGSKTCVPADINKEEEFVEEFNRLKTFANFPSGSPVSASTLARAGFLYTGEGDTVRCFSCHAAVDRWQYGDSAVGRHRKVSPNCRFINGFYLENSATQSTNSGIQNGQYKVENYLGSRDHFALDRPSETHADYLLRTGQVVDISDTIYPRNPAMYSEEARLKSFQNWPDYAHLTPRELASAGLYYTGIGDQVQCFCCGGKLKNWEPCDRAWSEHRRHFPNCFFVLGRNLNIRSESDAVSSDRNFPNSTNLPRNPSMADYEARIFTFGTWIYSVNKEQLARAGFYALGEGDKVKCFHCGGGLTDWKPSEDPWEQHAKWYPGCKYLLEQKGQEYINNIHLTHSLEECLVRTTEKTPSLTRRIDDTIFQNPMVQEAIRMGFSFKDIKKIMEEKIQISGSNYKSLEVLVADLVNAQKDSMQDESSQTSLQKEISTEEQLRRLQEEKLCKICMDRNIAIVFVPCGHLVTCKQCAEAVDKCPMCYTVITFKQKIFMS
Sequence of Dihydroorotate dehydrogenase (quinone), mitochondrial (Plasmodium falciparum (isolate 3D7)) (Q08210 whole entry, looked up): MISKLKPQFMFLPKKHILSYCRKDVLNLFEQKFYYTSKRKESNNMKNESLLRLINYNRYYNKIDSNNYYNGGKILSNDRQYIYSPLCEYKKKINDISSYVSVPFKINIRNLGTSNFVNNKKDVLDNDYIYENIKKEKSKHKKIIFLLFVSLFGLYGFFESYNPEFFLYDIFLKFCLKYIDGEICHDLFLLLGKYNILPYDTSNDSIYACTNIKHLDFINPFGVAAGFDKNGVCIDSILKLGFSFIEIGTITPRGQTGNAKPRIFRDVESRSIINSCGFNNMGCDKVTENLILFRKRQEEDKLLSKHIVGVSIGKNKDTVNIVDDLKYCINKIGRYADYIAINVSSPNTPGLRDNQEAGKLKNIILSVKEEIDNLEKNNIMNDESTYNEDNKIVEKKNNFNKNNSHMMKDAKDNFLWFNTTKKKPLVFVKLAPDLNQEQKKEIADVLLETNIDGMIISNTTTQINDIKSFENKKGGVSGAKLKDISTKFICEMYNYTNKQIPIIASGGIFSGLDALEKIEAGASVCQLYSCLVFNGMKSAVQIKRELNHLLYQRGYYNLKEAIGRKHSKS

For the compound `CO[C@H]1COC(=O)CC=C[C@@H](C)[C@H](NS(=O)(=O)c2ccc(C)cc2)COC(=O)CCC[C@@H]1C`, the z-score in assay [1] was 0.703; in assay [2], -0.99 (inactive); in assay [3], 1.01 (inactive); in [5] it was -0.361 (inactive); in assay [6], -0.5 (inactive); in assay [7], 0.0468 (inactive). Moreover, the z-score was 0.0191 (inactive) in [8] and 0.545 in assay [9]. The composite z-score in assay [4] is -0.242 (inactive); in assay [10], 0.0797.
Turning to `CC(C)(C)N1C(=O)[C@H]2[C@H]3[C@H](O)[C@H](O)CC(=NOCc4ccccc4)[C@H]3CC[C@H]2C1=O`, the z-score is -0.211 in [1]; -0.565 (inactive) in assay [2]; 0.0488 (inactive) in assay [3]; -0.237 (inactive) in assay [5]; -0.786 (inactive) in assay [6]; 0.184 (inactive) in assay [7]. Moreover, the z-score in [8] was 0.332 (inactive); in assay [9], 0.237. In addition, the composite z-score was -0.192 (inactive) in [4] and -0.102 in assay [10].
As to `CCN1C(=O)[C@H]2[C@H]3[C@H](O)[C@H](O)CC(=NOCC(C)C)[C@@H]3CC[C@H]2C1=O`, the z-score was 0.424 in assay [1]; -0.18 (inactive) in [2]; -0.243 (inactive) in [3]; 0.99 (inactive) in assay [5]; -0.589 (inactive) in assay [6]; -0.556 (inactive) in assay [7]. Moreover, the z-score in assay [8] was -1.86 (inactive); in [9], 0.279. Moreover, the composite z-score is -0.423 (inactive) in [4] and -0.0696 in assay [10].
In the case of `CC(C)C[C@H](NC(=O)CCC1CC(OC(=O)NCc2cccc3ccccc23)CC2(CCCC(COC(=O)NCc3ccccc3)O2)O1)C(=O)NCC(c1ccccc1)c1ccccc1` (stereo not given in full), the z-score in assay [1] was 0.1; in assay [2], -0.245 (inactive); in assay [3] it was 0.284 (inactive); in [5], 0.851 (inactive); in assay [6] it was -0.0457 (inactive); in [7], 0.64 (inactive). For the same compound, the figures for the z-score in assay [8] and in assay [9] were 0.628 (inactive) and 0.731, respectively. For the same compound, the values for the composite z-score in assay [4] and in [10] were -0.79 (inactive) and -0.242, respectively.
For the compound `COc1ccc(O[C@H]2C=C[C@@H](c3ccccc3)O[C@@H]2CON=CC[C@@H]2C=C[C@H](OC(C)=O)[C@@H](COC(C)=O)O2)cc1`, the z-score in [1] was 0.185; in assay [2], 2.06 (inactive); in [3], -0.0893 (inactive); in assay [5], 0.405 (inactive); in [6] it was 1.34 (inactive); in [7] it was 0.503 (inactive). The values for the z-score in [8] and in [9] were -0.185 (inactive) and -0.604, respectively. The figures for the composite z-score in [4] and in assay [10] were 0.0159 (inactive) and 0.0391, respectively.
With `C#CCCCON=C1C[C@@H](O)[C@@H](O)[C@@H]2[C@@H]3C(=O)N(C(C)(C)C)C(=O)[C@@H]3CC[C@H]12`, the z-score in assay [1] is -0.375; in [2], 0.522 (inactive); in assay [3], -0.0486 (inactive); in [5], -0.143 (inactive); in assay [6], -0.311 (inactive); in assay [7] it was 0.329 (inactive). The values for the z-score in assay [8] and in assay [9] were 0.221 (inactive) and -0.0553, respectively. Also, the composite z-score in [4] was -0.396 (inactive); in assay [10], -0.0849.
Turning to `CO[C@H]1COC(=O)CC=C[C@H](C)COC(=O)[C@@H](C)NC(=O)CC=C[C@@H]1C`, the z-score in assay [1] was -0.251; in assay [2] it was -0.695 (inactive); in assay [3] it was 1.31 (inactive); in [5], -0.16 (inactive); in assay [6], -0.652 (inactive); in [7], 0.33 (inactive). The z-score in [8] was -1.21 (inactive); in assay [9], 0.961. The values for the composite z-score in assay [4] and in [10] were -0.412 (inactive) and 0.0297, respectively.
As to `CCc1cc2c(nc1CC)CCN(CCC(C)=NO[C@H](C)c1cn([C@H](CO)Cc3ccccc3)nn1)C2`, the z-score in assay [1] was -0.605; in assay [2], -0.0397 (inactive); in assay [3], -0.376 (inactive); in assay [5], -0.503 (inactive); in [6], -0.0857 (inactive); in [7] it was -1.4 (inactive). Also, the z-score is -1.17 (inactive) in assay [8] and -0.162 in [9]. In addition, the composite z-score in [4] is 1.07 (inactive); in assay [10] it was 0.204.
With `COCOc1ccc(Br)cc1C(=O)[C@@H]1O[C@H]1c1cccc(OC)c1`, the z-score is -0.0514 in assay [1]; -8.36 (active) in [2]; -1.86 (inactive) in assay [3]; -0.257 (inactive) in assay [5]; 0.45 (inactive) in assay [6]; 0.534 (inactive) in [7]. The z-score in assay [8] was 0.35 (inactive); in assay [9], -0.516. The composite z-score was 0.0095 (inactive) in assay [4] and 0.184 in assay [10].
Take `CON=Cc1ccc(C(=O)N2[C@H](c3ccc(C)cc3)[C@@H](C)CC[C@H]2C(=O)OC)cc1`: the z-score in [1] was 0.259; in assay [2], -2.35 (inactive); in assay [3], 0.37 (inactive); in [5] it was -0.066 (inactive); in [6], -0.308 (inactive); in [7], 0.743 (inactive). Moreover, the results for the z-score in assay [8] and in [9] were 0.0138 (inactive) and 0.589, respectively. Besides, the figures for the composite z-score in assay [4] and in assay [10] were 0.442 (inactive) and -0.0559, respectively.
With `CO[C@H]1COC(=O)[C@@H](C)COC(=O)[C@H](C)NC(=O)CC=C[C@H]1C`, the z-score in assay [1] was 0.926; in [2], -0.916 (inactive); in assay [3], 0.433 (inactive); in assay [5], -1.13 (inactive); in [6], -0.212 (inactive); in assay [7], 0.618 (inactive). Also, the z-score in assay [8] is -0.539 (inactive); in assay [9] it was 0.351. For the same compound, the composite z-score in assay [4] is 0.289 (inactive); in [10], -0.327.
`CC[C@@H](c1ccccc1)n1c(=O)n2n(c1=O)[C@H]1[C@H](O)[C@@H]3O[C@@H]3C(=NOC[C@@H](O)COCc3ccco3)[C@H]1CC2`: the z-score in assay [1] was -0.466; in assay [2] it was 0.626 (inactive); in assay [3], -0.617 (inactive); in assay [5] it was -0.613 (inactive); in assay [6], -1.11 (inactive); in [7] it was 0.243 (inactive). In addition, the z-score in assay [8] was 0.047 (inactive); in [9], -0.257. Besides, the results for the composite z-score in [4] and in [10] were -0.337 (inactive) and -0.117, respectively.
For the compound `CC(C)=CCCC(C)=CCON=C1C[C@@H](O)[C@@H](O)[C@@H]2[C@@H]3C(=O)N(Cc4ccccc4)C(=O)[C@@H]3CC[C@@H]12`, the z-score is 1.42 in assay [1]; -0.404 (inactive) in assay [2]; 0.772 (inactive) in assay [3]; -0.143 (inactive) in assay [5]; 0.581 (inactive) in [6]; 0.593 (inactive) in [7]. The figures for the z-score in [8] and in assay [9] were 1.01 (inactive) and 0.97, respectively. The composite z-score in assay [4] was 0.317 (inactive); in assay [10] it was -0.121.
